Our source for the growth values is PubChem BioAssay (NCI).

Common to all, as to assay: NCI-60 one-dose screen, 48 h (100 = growth as untreated, 0 = no growth, -100 = all killed)
Assay [1] relates to T-47D breast. As to conditions: 10 µM.
For assay [2], the system named is BT-549 breast. As to conditions: 10 µM.
The subject of assay [3] is MDA-MB-435 melanoma. As to conditions: 10 µM.
Assay [4] relates to SW-620 colon. Conditions: 10 µM.
Assay [5] concerns MCF7 breast. As to conditions: 10 µM unless noted.
In assay [6] the test system is HCT-116 colon. Conditions: 10 µM.
The test system of assay [7] is HCC-2998 colon. Conditions: 10 µM.
Assay [8] has as its system KM12 colon. Conditions: 10 µM.

About 83,000 compounds went through this panel and 20% of them were active in at least one assay; those are over-represented in the sample as a whole.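 Cell lines were cultured in 96-well plates, exposed to a single compound concentration, and assessed for percent growth 48 hours later.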 A number with no mark means an inactive call. The source made the active and inactive calls. Rule for the calls: active = growth percent below 10; inactive = the rest.

Take `O=C(Cc1ccc(OCc2ccccc2)cc1)NCc1ccc2c(c1)OCO2`: the growth is 86.2% in assay [1]; 56.1% in assay [2]; -42.4% (active) in assay [3]; 28.1% in assay [4]; 44.5% in assay [5]; 40.4% in assay [6]. The values for the growth in assay [7] and in assay [8] were 77.2% and 33.1%, respectively.

Take `CC(=O)OC1CC2C(C)(C)OC3CC(=O)OCC32C2CCC3(C)C(=CCC3c3ccoc3)C12C` (stereo not given): the growth in assay [1] was 88.3%; in assay [2], 126%; in assay [3] it was 97.8%; in assay [4], 112%; in assay [5], 87.8%; in assay [6], 106%. In addition, the growth in assay [7] is 80.7%; in assay [8] it was 98.9%.

Take `Nc1ccc(CC(=O)O)c(N)c1`: the growth in assay [1] is 117%; in assay [2], 105%; in assay [3] it was 97.6%; in assay [4] it was 100%; in assay [5], 99.3%; in assay [6], 103%. Besides, the growth was 104% in assay [7] and 93.5% in assay [8].

For `O=C(c1ccc(O)cc1)c1ccc(O)cc1`, the growth in assay [1] is 113%; in assay [2] it was 122%; in assay [3] it was 105%; in assay [4], 113%; in assay [5] it was 113%; in assay [6] it was 95%. Also, the growth is 105% in assay [7] and 100% in assay [8].

On to `CC(C)=NNc1ccc([N+](=O)[O-])cc1[N+](=O)[O-]`, for which the growth in assay [1] is 64.9%; in assay [2], 90.9%; in assay [3], 84.2%; in assay [4], 85.7%; in assay [5], 93.7%; in assay [6], 82.5%. The growth in assay [7] was 87%; in assay [8] it was 86.4%.

Take `CCCCC/C=N/Nc1nc(C)cc(=O)[nH]1`: the growth in assay [1] is 103%; in assay [2], 109%; in assay [3] it was 95.7%; in assay [4] it was 104%; in assay [5], 92.9%; in assay [6], 101%. Besides, the growth was 98.8% in assay [7] and 106% in assay [8].

On to `CCOC(=O)C(CCC(C)C)C(=O)OCC`, for which the growth is 100% in assay [1]; 104% in assay [2]; 102% in assay [3]; 102% in assay [4]; 97.5% in assay [5]; 108% in assay [6]. The growth in assay [7] is 101%; in assay [8], 104%.

Take `O=c1c2ccccc2c(Br)c(Br)c2ccccc12`: the growth was 53.5% in assay [1]; 82.4% in assay [2]; 77.6% in assay [3]; 29.8% in assay [4]; 101% in assay [5]; 17.8% in assay [6]. Besides, the growth in assay [7] was 103%; in assay [8], 105%.

With `Cc1cc2nc(CO)[nH]c2cc1C`, the growth was 124% in assay [1]; 105% in assay [2]; 109% in assay [3]; 103% in assay [4]; 120% in assay [5]; 108% in assay [6]. The growth was 109% in assay [7] and 103% in assay [8].

As to `O=[N+]([O-])c1ccc(/C=C/C=C/c2ccccc2)c(Cl)c1`, the growth in assay [1] was 74.3%; in assay [2], 102%; in assay [3] it was 99.5%; in assay [4], 98.1%; in assay [5], 74.2%; in assay [6], 76.6%. Besides, the results for the growth in assay [7] and in assay [8] were 97.3% and 94.5%, respectively.

Turning to `CC(=O)NC(N)=S`, the growth in assay [1] was 124%; in assay [2] it was 117%; in assay [3] it was 117%; in assay [4] it was 101%; in assay [5] it was 86.5%; in assay [6], 111%. The figures for the growth in assay [7] and in assay [8] were 100% and 107%, respectively.

With `COCCCC/C(=N\OCCN)c1ccc(C(F)(F)F)cc1`, the growth is 86.4% in assay [1]; 107% in assay [2]; 99.4% in assay [3]; 97.1% in assay [4]; 108% in assay [5]; 101% in assay [6]. In addition, the growth in assay [7] is 116%; in assay [8] it was 107%.

For `Cc1cc(C(C)(C)C)cc(C)c1Br`, the growth was 115% in assay [1]; 104% in assay [2]; 110% in assay [3]; 104% in assay [4]; 103% in assay [5]; 97.6% in assay [6]. Also, the growth in assay [7] was 99.4%; in assay [8], 105%.

With `S=C1CCCCCN1`, the growth was 100% in assay [1]; 103% in assay [2]; 104% in assay [3]; 107% in assay [4]; 99.4% in assay [5]; 102% in assay [6]. Besides, the growth is 112% in assay [7] and 105% in assay [8].

For `Cc1nc2c(ccc3ccccc32)s1`, the growth in assay [1] is 102%; in assay [2], 109%; in assay [3], 115%; in assay [4], 107%; in assay [5], 99.2%; in assay [6], 103%. Also, the growth in assay [7] was 75.1%; in assay [8], 117%.

For `O=C(O)CCCc1ccccc1`, the growth was 101% in assay [1]; 105% in assay [2]; 98.9% in assay [3]; 111% in assay [4]; 104% in assay [5]; 104% in assay [6]. Further, the results for the growth in assay [7] and in assay [8] were 107% and 114%, respectively.

As for `O=[N+]([O-])c1ccc(O)c(S(=O)(=O)O)c1`, the growth is 96.5% in assay [1]; 128% in assay [2]; 109% in assay [3]; 104% in assay [4]; 102% in assay [5]; 101% in assay [6]. The growth in assay [7] was 112%; in assay [8] it was 111%.

With `CCCCCCCCCCC1CO1` (stereo not given), the growth was 103% in assay [1]; 109% in assay [2]; 112% in assay [3]; 106% in assay [4]; 92.4% in assay [5]; 102% in assay [6]. In addition, the growth was 102% in assay [7] and 109% in assay [8].

On to `COc1ccc(C2(O)CCCCC2)cc1`, for which the growth is 98.2% in assay [1]; 112% in assay [2]; 107% in assay [3]; 102% in assay [4]; 102% in assay [5]; 99.1% in assay [6]. For the same compound, the growth was 104% in assay [7] and 107% in assay [8].

Regarding `CC(=O)OCC1OC(OC2=C(CC=C(C)C)C(=O)c3ccccc3C2=O)C(OC(C)=O)C(OC(C)=O)C1OC(C)=O` (stereo not given), the growth in assay [1] was -61.3% (active); in assay [2], -6.85% (active); in assay [3], -17.1% (active); in assay [4], 11.1%; in assay [5], -60.2% (active); in assay [6], 1.75% (active). For the same compound, the growth in assay [7] was 77.9%; in assay [8] it was 5.15% (active).

As for `COc1cc(/C=C(\C#N)C(=O)c2ccccc2)ccc1OCc1ccccc1`, the growth in assay [1] is 105%; in assay [2], 94.9%; in assay [3], 101%; in assay [4] it was 99.4%; in assay [5], 96.6%; in assay [6], 104%. The growth is 89.8% in assay [7] and 99.1% in assay [8].

Turning to `COC(=O)C(O)c1ccccc1` (stereo not given), the growth is 107% in assay [1]; 109% in assay [2]; 107% in assay [3]; 111% in assay [4]; 99.3% in assay [5]; 97.7% in assay [6]. Moreover, the growth in assay [7] is 104%; in assay [8], 106%.

Regarding `CC(C)=CC(=O)OC(=O)C=C(C)C`, the growth in assay [1] was 105%; in assay [2] it was 105%; in assay [3], 107%; in assay [4], 110%; in assay [5] it was 94.7%; in assay [6] it was 109%. Besides, the growth in assay [7] was 117%; in assay [8], 102%.

`[O-][N+](=Nc1cccc(Cl)c1)c1cccc(Cl)c1`: the growth in assay [1] is 30.2%; in assay [2], 73.1%; in assay [3], 102%; in assay [4], 90.4%; in assay [5] it was 27.6%; in assay [6] it was 90.6%. In addition, the growth in assay [7] is 63.1%; in assay [8] it was 91.9%.

For the compound `O=c1cc(-c2ccccc2)nc2cc(-c3ccco3)[nH]n12`, the growth was 65.4% in assay [1]; 98.3% in assay [2]; 41.8% in assay [3]; 81.7% in assay [4]; 28% in assay [5]; 90.3% in assay [6]. Also, the growth in assay [7] was 91.7%; in assay [8], 69.5%.
